Results on 16 compounds are retold here after PubChem BioAssay (Tox21).

Molecules are shown by their SMILES. Unmarked numbers belong to inactive results. Results filed as inconclusive are left out. Active and inactive are the calls of the source. Calls come from the whole dose curve; as a rule, active = well fitted curve in the direction sought with a large enough effect in the repeat runs; inconclusive = weak or mixed curves; inactive = no such curve, though single readings can be large; an effect the other way counts as inactive or inconclusive.

The nature of assay [1]: qHTS RealTime-Glo MT Cell Viability Assay in HEK293 cells - 16 hour (AID 1224872). For activity change, negative = cytotoxicity: top concentration of the series differs between compounds. Note: nearly all actives have a fitted effect of over 50% in size. Note: potency is the fitted concentration of half-maximal effect. The method, boiled down: (§1)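 Assay medium contained NanoLuc luciferase plus cell-permeant prosubstrate, added with HEK293 cells at 600 cells/well. After 5 h at 37 C/5% CO2 compounds were added; plates stayed at 37 C for 40 h with serial luminescence reads.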
Assay [2] is described as follows: qHTS RealTime-Glo MT Cell Viability Assay in HepG2 cells - 8 hour (AID 1224873). Note: nearly all actives have a fitted effect of over 55% in size. Summed up: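 HepG2 cells mixed with RealTime-Glo MT reagents (NanoLuc plus cell-permeant prosubstrate) were seeded at 600 cells/well, incubated 5 h at 37 C/5% CO2, then pinned with compounds in DMSO; nonlytic luminescence tracked viability during 40 h treatment.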
Assay [3] in a line: qHTS RealTime-Glo MT Cell Viability Assay in HEK293 cells - 40 hour (AID 1224874). Note: nearly all actives have a fitted effect of over 50% in size. Note: potency is the fitted concentration of half-maximal effect. Particulars: RealTime-Glo luminescence; max response: hits give low values. The method, boiled down:
(§2)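 Viable HEK293 cells reduce a cell-permeant prosubstrate; the product diffuses out and is consumed by NanoLuc in the medium to give light. Compounds went in after a 5 h incubation and plates were read over the treatment course.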
On the technique in general: qHTS replaces the single test concentration by a dilution series.

A short description of assay [4]: qHTS RealTime-Glo MT Cell Viability Assay in HepG2 cells - 32 hour (AID 1224877). Note: nearly all actives have a fitted effect of over 55% in size. Note: potency is the fitted concentration of half-maximal effect. Summed up: (§3)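 qHTS, HepG2, 600 cells/well, RealTime-Glo (NanoLuc + prosubstrate) added with cells; 5 h preincubation; DMSO compound addition; 37 C; luminescence at 0/8/16/24/32/40 h.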
Assay [5] is described as follows: qHTS RealTime-Glo MT Cell Viability Assay in HEK293 cells - 0 hour (AID 1224880). Note: top concentration of the series differs between compounds; nearly all actives have a fitted effect of over 45% in size. Summed up: as §2
Assay [6] is described as follows: A CellTox Green Cytotoxicity Assay to monitor cytotoxicity in HepG2 cells - 0 hour (AID 1224882). Note: nearly all actives have a fitted effect of over 35% in size. Note: potency is the fitted concentration of half-maximal effect. Summed up: (§4)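 Using 1536-well format, dye-containing HepG2 suspension was seeded, allowed 5 h at 37 C/5% CO2, dosed by pintool with compounds, positive and negative controls, and imaged for fluorescence across 40 h.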
Assay [7] in a line: A CellTox Green Cytotoxicity Assay to monitor cytotoxicity in HEK293 cells - 8 hour (AID 1224884). Note: nearly all actives have a fitted effect of over 35% in size. Note: potency is the fitted concentration of half-maximal effect. Summed up: (§5)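 Fluorescence intensity, read at 0, 8, 16, 24, 32 and 40 h of compound treatment, reflected dye binding to DNA of dead HEK293 cells; compounds (23 nL, DMSO) were added 5 h after plating cells with reagent.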
A short description of assay [8]: qHTS RealTime-Glo MT Cell Viability Assay in HepG2 cells - 16 hour (AID 1224885). Note: nearly all actives have a fitted effect of over 50% in size. Summed up: as §3
The nature of assay [9]: qHTS RealTime-Glo MT Cell Viability Assay in HEK293 cells - 8 hour (AID 1224887). For activity change, negative = cytotoxicity: top concentration of the series differs between compounds. Note: nearly all actives have a fitted effect of over 50% in size. Note: potency is the fitted concentration of half-maximal effect. The method, boiled down:
as §2

The nature of assay [10]: qHTS RealTime-Glo MT Cell Viability Assay in HepG2 cells - 0 hour (AID 1224889). Note: nearly all actives have a fitted effect of over 50% in size. The method, boiled down:
as §3

Assay [11] in a line: A CellTox Green Cytotoxicity Assay to monitor cytotoxicity in HepG2 cells - 8 hour (AID 1224890). Note: nearly all actives have a fitted effect of over 45% in size. Note: potency is the fitted concentration of half-maximal effect. Summed up: as §4
Assay [12] is described as follows: A CellTox Green Cytotoxicity Assay to monitor cytotoxicity in HEK293 cells - 24 hour (AID 1224875). For activity change: series mostly up to about 77 µM. Note: nearly all actives have a fitted effect of over 45% in size. Note: potency is the fitted concentration of half-maximal effect. Summed up:
as §5

A short description of assay [13]: A CellTox Green Cytotoxicity Assay to monitor cytotoxicity in HepG2 cells - 16 hour (AID 1224876). Note: nearly all actives have a fitted effect of over 45% in size. Note: potency is the fitted concentration of half-maximal effect. Summed up: as §4
Assay [14] can be described thus: A CellTox Green Cytotoxicity Assay to monitor cytotoxicity in HepG2 cells - 24 hour (AID 1224878). Note: nearly all actives have a fitted effect of over 45% in size. Note: potency is the fitted concentration of half-maximal effect. Summed up: as §4
Assay [15] is described as follows: A CellTox Green Cytotoxicity Assay to monitor cytotoxicity in HepG2 cells - 40 hour (AID 1224879). Note: nearly all actives have a fitted effect of over 40% in size. Note: potency is the fitted concentration of half-maximal effect. The method, boiled down: as §4
Assay [16] in a line: A CellTox Green Cytotoxicity Assay to monitor cytotoxicity in HepG2 cells - 32 hour (AID 1224883). Note: nearly all actives have a fitted effect of over 50% in size. Note: potency is the fitted concentration of half-maximal effect. The method, boiled down: as §4
Assay [17] in a line: qHTS RealTime-Glo MT Cell Viability Assay in HEK293 cells - 24 hour (AID 1224886). For activity change, negative = cytotoxicity: top concentration of the series differs between compounds. Note: nearly all actives have a fitted effect of over 50% in size. Note: potency is the fitted concentration of half-maximal effect. The method, boiled down:
as §1

Assay [18] in a line: A CellTox Green Cytotoxicity Assay to monitor cytotoxicity in HEK293 cells - 16 hour (AID 1224888). Note: nearly all actives have a fitted effect of over 35% in size. Note: potency is the fitted concentration of half-maximal effect. The method, boiled down:
as §5

The nature of assay [19]: A CellTox Green Cytotoxicity Assay to monitor cytotoxicity in HEK293 cells - 32 hour (AID 1224881). Note: nearly all actives have a fitted effect of over 40% in size. Note: potency is the fitted concentration of half-maximal effect. The method, boiled down: as §5
% is set by controls: 0 for no effect and ±100 for the full control effect.

For the compound `O=C(c1ccc(O)c(O)c1)c1ccc(O)cc1O`, the Potency result in assay [1], in [2], in [4], in assay [5], in [6] and in [7] was “inactive” in each case. For the same compound, the Potency result in assay [8], in assay [9], in assay [10] and in [11] was “inactive” in each case. Moreover, in assay [3], the Potency was 24.5 µM (active).

`NC[C@H]1O[C@H](O[C@H]2[C@H](O[C@@H]3O[C@H](CO)[C@@H](O)[C@H]3O)C(O)[C@H](N)C[C@@H]2N)[C@H](N)[C@@H](O)[C@@H]1O` (stereo partly drawn): the activity change, negative = cytotoxicity in assay [1] is 3.13% [at 6.97 µM]; in [5], 10.7% [at 6.97 µM]; in assay [17] it was 4.78% [at 6.97 µM]; in [9], -3.38% [at 6.97 µM]; in assay [10], 1.18% [at 6.97 µM]. In addition, the max response in assay [3] is 4.82%. Besides, the activity change is -9.09% [at 6.97 µM, hits give high values] in assay [12] and -6.01% [at 6.97 µM, hits give high values] in [18]. The cytotoxicity increase in [13] is 11% [at 6.97 µM]; in assay [15] it was 9.38% [at 6.97 µM]; in assay [16], 7.9% [at 6.97 µM]; in assay [7], -4.48% [at 6.97 µM]; in [11], 12.8% [at 6.97 µM]. Also, the activity change, negative = cytotoxic is 0.467% [at 6.97 µM] in assay [4] and 1.38% [at 6.97 µM] in assay [8]. Moreover, the cytotoxicity was 9.58% [at 6.97 µM] in assay [14] and 11.3% [at 6.97 µM] in assay [6].

In the case of `CCCCCc1ccc(Cl)cc1`, in [3], the Potency is 15.5 µM (active). The Potency entry in assay [12], in assay [4], in assay [14], in assay [15], in assay [5] and in assay [19] was “inactive” in each case. Besides, the Potency result in assay [6], in assay [16], in [7], in assay [8], in [9] and in [18] was “inactive” in each case. Moreover, the Potency entry in [10] and in assay [11] was “inactive” each time.

`Oc1cc(Cl)cc(Cl)c1Cl`: the Potency entry in [2], in [13], in assay [4], in assay [14], in assay [15] and in [5] was “inactive” each time. Further, the Potency entry in assay [6], in [16], in [8], in [10] and in assay [11] was “inactive” throughout.

With `CC1(C)CCC[C@]2(C)[C@H]3CCO[C@]3(C)CC[C@@H]12`, the Potency entry in assay [1], in assay [2], in assay [4], in [14], in assay [15] and in assay [5] was “inactive” each time. Further, the Potency result in [6], in assay [16], in assay [8], in assay [17], in [9] and in assay [10] was “inactive” throughout. In addition, the Potency result in assay [11] is “inactive”. The max response in assay [3] was 4.7%.

Regarding `C[Si](Cl)(c1ccccc1)c1ccccc1`, the Potency entry in assay [12], in assay [13], in assay [4], in assay [14], in [15] and in [5] was “inactive” each time. Besides, the Potency result in assay [6], in [16], in assay [7], in assay [8], in assay [18] and in assay [10] was “inactive” in each case. In addition, the Potency result in [11] was “inactive”.

For `O=S(=O)(O)c1ccc(N=Nc2c(O)ccc3ccccc23)cc1`, the Potency result in [1], in assay [12], in assay [14], in assay [15], in assay [5] and in assay [6] was “inactive” in each case. Also, the Potency entry in assay [16], in [7], in assay [18] and in [11] was “inactive” in each case.

For `O=C1NC(=O)[C@@H]2CC=CC[C@H]12`, the Potency result in assay [1], in assay [2], in assay [12], in assay [13], in [4] and in assay [14] was “inactive” throughout. In addition, the Potency entry in assay [5], in assay [6], in assay [7], in assay [8], in assay [17] and in assay [9] was “inactive” each time. For the same compound, the Potency result in assay [18], in [10] and in [11] was “inactive” throughout.

Consider `COc1ccc2cc1Oc1ccc(cc1)C[C@H]1c3c(cc4c(c3Oc3cc5c(cc3OC)CCN(C)[C@@H]5C2)OCO4)CCN1C`, for which the Potency is 6.74 µM (active) in assay [3]; 19 µM (active) in assay [13]; 23.9 µM (active) in assay [4]; 23.9 µM (active) in assay [14]; 21.3 µM (active) in [15]; 23.9 µM (active) in assay [16]. Also, the Potency entry in assay [5], in [6], in assay [7], in assay [10] and in assay [11] was “inactive” in each case.

`CCOC(=O)NNc1ccc(N(CC)CC(C)O)nn1` (stereo not drawn): the Potency result in assay [1], in assay [2], in assay [12], in [13], in assay [4] and in [14] was “inactive” in each case. The Potency entry in [15], in [5], in assay [19], in [6], in [16] and in [7] was “inactive” throughout. Moreover, the Potency result in [8], in [17], in assay [9], in [18] and in assay [11] was “inactive” throughout.

`Sc1nc2ccccc2s1`: the Potency entry in [1], in assay [2], in assay [13], in assay [4], in assay [5] and in [6] was “inactive” each time. Further, the Potency entry in assay [7], in [8], in assay [17], in assay [9], in [10] and in assay [11] was “inactive” each time. In addition, the max response in assay [3] is 15.8%.

Take `Nc1cc(Cl)c(O)c(Cl)c1`: the Potency entry in assay [1], in assay [12], in assay [13], in [4], in assay [14] and in assay [15] was “inactive” in each case. Besides, the Potency entry in assay [5], in [19], in assay [6], in [16], in assay [7] and in assay [8] was “inactive” in each case. In addition, the Potency result in [18], in [10] and in assay [11] was “inactive” throughout. Moreover, the max response in assay [3] was -1.5%. For the same compound, in assay [9], the Potency is 43.6 µM (active).

As for `Cc1cc(C)c(/C=C2\C(=O)Nc3ccccc32)[nH]1`, the Potency result in [1], in [2], in assay [4], in assay [5], in assay [8] and in assay [17] was “inactive” throughout. Also, the Potency result in assay [9] and in [10] was “inactive” throughout. Also, the Potency in [12] was 10.7 µM (active); in assay [13] it was 16.9 µM (active); in [14], 19 µM (active); in assay [15] it was 19 µM (active); in [19], 10.7 µM (active); in assay [6] it was 10.7 µM (active). Further, the Potency is 19 µM (active) in [16], 16.9 µM (active) in assay [7], 10.7 µM (active) in assay [18] and 19 µM (active) in [11].

Turning to `O=C1CCc2ccc(OCCCCN3CCN(c4cccc(Cl)c4Cl)CC3)cc2N1`, the Potency in assay [1] was 10.7 µM (active); in assay [3] it was 9.52 µM (active); in assay [15] it was 26.8 µM (active); in assay [16], 26.8 µM (active); in assay [17], 9.52 µM (active); in [9], 21.3 µM (active). In addition, the Potency entry in assay [12], in assay [13], in [5], in [6], in [7] and in assay [18] was “inactive” throughout. The Potency entry in assay [10] and in assay [11] was “inactive” throughout.

For `Cc1cc(C(C)(C)C)c(O)c(C)c1Cn1c(=O)n(Cc2c(C)cc(C(C)(C)C)c(O)c2C)c(=O)n(Cc2c(C)cc(C(C)(C)C)c(O)c2C)c1=O`, the Potency result in assay [12], in assay [13], in assay [14], in assay [15], in [5] and in assay [19] was “inactive” throughout. Besides, the Potency entry in [6], in [16], in assay [7], in [18], in assay [10] and in assay [11] was “inactive” throughout.

In the case of `CCOC(=O)Cn1cccc1-c1nc(-c2ccc(OC)cc2)c(-c2ccc(OC)cc2)s1`, the Potency result in [1], in assay [12], in [14], in assay [15], in assay [5] and in assay [19] was “inactive” in each case. Moreover, the Potency result in [6], in assay [16], in [7], in assay [17], in assay [9] and in assay [18] was “inactive” each time. Moreover, the Potency entry in assay [10] and in [11] was “inactive” each time. The max response in assay [3] is -5.42%.
